Assay outcomes as filed in PubChem.
TAG inh = inhibitors of triacylglycerol accumulation, primary screen, cell-based, uHTS, fluorescence, H9c2. actives 0.66% (n = 230,000). inhibition, % at 12.5 µM. H9c2 cells, Nile Red lipid (TAG) fluorescence; cells loaded with 200 µM oleic acid;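 active means pattern-corrected inhibition of lipid staining of at least 50% with the nuclear-stain viability signal not falling by more than 50%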;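 further: 0% = DMSO wells and 100% = triacsin C control wells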
aDG glyco act = activators of alpha-DG glycosylation, primary screen, uHTS, Pro5-aDG cells, AlphaScreen | alpha-DG glycosylation AlphaScreen (IIH6); 0% Pro5, 100% B10-LARGE cell signal | activation, % at 10 µM | actives 0.22% (n = 360,000) | AID 624168, 2012;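 active means activation of at least 8% versus controls, or a plate z-score of at least 8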;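 further: Pro5 are CHO cells carrying HIG-tagged alpha-DG that lacks glycosylation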
MPTP inh = mitochondrial permeability transition pore inhibitors, primary screen, biochemical, isolated mouse mitochondria, absorbance | inhibition, % at 10 µM | actives 1.4% (n = 360,000) | Ca2+ swelling absorbance, 30 min;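 active means inhibition of 50% or more, scaled per plate between neutral and stimulator controls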;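 further: 0% = DMSO wells given calcium and 100% = 1 mM EGTA wells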
NadD block = inhibitors of S. aureus NadD, primary screen, biochemical, colorimetric, uHTS | Nicotinate-nucleotide adenylyltransferase NadD (Staphylococcus aureus N315) | inhibition, % at 20 µM | actives 0.78% (n = 360,000) | purified NadD enzyme, colorimetric absorbance read-out; in the data active means inhibition above about 26%
MPTP counter = fluorescence retest of MPTP screen hits in isolated mitochondria, single concentration; shares compounds with MPTP inh; membrane potential, Rhodamine 123 fluorescence; inhibition, % at 10 µM; actives 78% (n = 5,000); in the data active means inhibition above about 22%;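 further: 0% = DMSO vehicle and 100% = positive control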
Starred values were filed as active, the others as inactive; x = no result given; ! = repeats disagree. A selection: hits, their analogues and other compounds. The true share with any hit is near 2.7%.

SMILES | TAG inh | aDG glyco act | MPTP inh | NadD block | MPTP counter
S=C(Nc1ccccc1)Nc1ccc(Br)cc1 | -14.2 | 0.6 | 94.9* | -2.7 | 88.2*
COc1cc(C=CC(=O)OCC=Cc2ccc3c(c2)OCO3)cc(OC)c1OC | -29.7 | 0.2 | 1.5 | 0.6 | x
C[C@H]1c2cccc(O)c2C(O)=C2C(=O)C3(O)C(O)=C(C(N)=O)C(=O)[C@@H](N(C)C)[C@@H]3[C@@H](O)[C@@H]21 (some centres not stated) | -16.9 | 0.2 | 85.0* | -1.4 | -0.4
Fc1ccc(NC(=S)NCCc2ccccc2)c(F)c1F | x | 0.4 | 77.0* | -2.0 | 92.5*
OCCN1CCN(CCCN2c3ccccc3Sc3ccc(C(F)(F)F)cc32)CC1 | -12.4 | 0.2 | 86.0* | -2.8 | -18.1
OC[C@@H]1CN(Cc2ccc(F)cc2)C[C@H](n2cnc3c(N4CCOCC4)ncnc32)O1 | 4.6 | -0.1 | 0.8 | -0.5 | x
N#C/C(=C\c1ccc(O)c(O)c1)S(=O)(=O)c1ccccc1 | 1.5 | -0.1 | 89.9* | 8.1 | 70.4*
Cc1ccc(CNC(=O)Cn2cnc(C(=O)Nc3ccc(C)c(C)c3)n2)o1 | 18.1 | 0.1 | -0.6 | -1.1 | x
CC1CCCC(NC(=O)C2CCN(S(=O)(=O)c3cnc[nH]3)CC2)C1C (configuration not stated) | x | 0.0 | -1.0 | -6.9 | x
COc1ccc(Nc2nc(-c3cccc([N+](=O)[O-])c3)nc3ccccc23)cc1 | x | -0.4 | 53.2* | 19.3 | 25.2*
CN(C)S(=O)(=O)c1cccc(NC(=S)NCc2ccco2)c1 | -54.6 | -0.3 | -2.0 | -4.6 | x
CC(C)C[C@H]1CNC(=S)N1CC1CCCN1C[C@H](Cc1ccc(O)cc1)N1C[C@H](Cc2ccccc2)N(CC2CCCCCC2)C1=S (some centres not stated) | -37.1 | 0.6 | 0.8 | 22.2 | x
Cc1cc(F)ccc1S(=O)(=O)Nc1ccccc1C(=O)Nc1ncn[nH]1 | x | 0.1 | 0.0 | 9.3 | x
COc1cc(OC)c(NC(=O)c2cc3ccccc3cc2O)cc1Cl | 21.5 | -0.1 | 90.5* | 19.4 | 32.9*
CN1CCN(C(=O)c2cccc(-c3cc(O)c4ncccc4c3)c2)CC1 | x | 1.5 | -1.7 | -0.2 | x
CCNC(=O)C1(C)CCCN(C(=O)c2ccc(C(F)(F)F)nc2C)C1 (configuration not stated) | 16.0 | -0.2 | -0.9 | 3.8 | x
CCCCCCc1cc2cc(S(=O)(=O)c3ccc(F)cc3)c(=O)oc2cc1O | x | 0.2 | 81.4* | 26.2 | 93.1*
Cc1ccc(S(=O)(=O)Nc2nc(-c3ccccc3)cs2)cc1 | x | 0.0 | 0.8 | -1.3 | x
c1ccc2c(CSc3ncnc4nc[nH]c34)cccc2c1 | -6.9 | 1.0 | 55.8* | 5.1 | 41.3*
Cn1c(NCc2cccnc2)nc2cc(-c3cccc(C(F)(F)F)c3)sc2c1=O | 13.6 | -0.6 | 0.2 | 1.8 | x
N#Cc1c(-c2ccc(Cl)cc2)n(O)c2ccccc12 | -35.9 | 0.1 | 95.6* | -4.2 | 99.6*
O=C(NNc1ncccc1Cl)c1c(Cl)cccc1Cl | 0.9 | 0.3 | 1.7 | -9.6 | x
Nc1[nH]n(-c2ccccc2)c(=O)c1N=Nc1ccc2ncsc2c1 | 6.7 | -0.5 | 4.0 | -6.8 | x
COC(=O)C1=C(C)N(Cc2ccccc2)C(=NCc2cccc(Cl)c2)N[C@H]1c1cccc(F)c1 | 120.2* | -0.5 | 85.7* | 4.2 | -9.5
CCCN(CC(=O)Nc1ccccc1OC)C(=O)Cc1ccc2c(c1)CCC2 | -0.8 | 0.0 | -0.6 | 8.6 | x
SMILES | TAG inh | aDG glyco act | MPTP inh | NadD block | MPTP counter
N#Cc1c(Cl)nsc1NC(=O)c1ccccc1 | 4.9 | 0.0 | 77.5* | -5.6 | 89.3*
CC(C)(C)OC(=O)N1CCC(c2c(C(=O)N3CCN(C(=O)c4ccco4)CC3)cnn2-c2ccc(F)cc2F)CC1 | x | 0.1 | -0.2 | -1.0 | x
Cc1ccc(S(=O)(=O)Nc2ncnc3sc(C)c(C)c23)cc1 | -13.2 | 0.5 | -1.2 | 0.3 | x
COc1cccc(/C=N/n2c(N)c(S(=O)(=O)c3cccs3)c3nc4ccccc4nc32)c1 | x | -0.2 | 1.6 | 5.8 | x
COC(=O)c1ccc(NC(=O)Nc2cccc(F)c2)cc1 | 1.8 | 1.1 | 85.4* | -4.7 | 86.8*
Cc1ccc(-n2c(C)cc(C3=NNC(=NC4CC4)SC3)c2C)cc1C | 0.5 | 0.8 | 79.1* | 9.5 | 83.2*
NN/C(=C\[N+](=O)[O-])Nc1ccc(Cl)cc1 | x | -0.1 | 55.3* | 2.1 | 86.5*
COc1ccc(S(=O)(=O)N2CCC(C(=O)NC(c3nc4ccccc4[nH]3)C(C)C)CC2)cc1 (configuration not stated) | 11.0 | -0.3 | -0.2 | -3.3 | x
